Assay results reported in PubChem BioAssay (NCI).
This is part of a sample that, as a whole, favours compounds with a hit. Of some 79,000 tested, about 15% had one in any assay. Calls of active or inactive are those of the source. Rule as the data show it: active = growth inhibition above about 70%; inactive = the rest.

How the values were obtained:
[1] = NCI Yeast Anticancer Drug Screen. Data for the rad50 strain (AID 155);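 also: 0% = growth of vehicle-only cultures of the same strain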; conditions: S. cerevisiae rad50 strain growth inhibition; at 50.0 µM; stronger effect = higher value
Procedure, shortened: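 Genetically altered yeast (DNA repair pathway); compound treatment; growth inhibition vs vehicle ctrl.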

[2] = NCI Yeast Anticancer Drug Screen. Data for the mec2-1 strain (AID 157); conditions: S. cerevisiae mec2-1 strain, at 50.0 µM, stronger effect = higher value
Procedure, shortened: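 Mutant yeast (mec2-1) grown with compound; growth inhibition relative to vehicle control reported.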

[3] = NCI Yeast Anticancer Drug Screen. Data for the sgs1 mgt1 strain (AID 161);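 also: 0% = growth of cultures given vehicle only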; conditions: S. cerevisiae sgs1 mgt1 strain, at 50.0 µM, stronger effect = higher value
Procedure, shortened: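 Yeast cells carrying a defined DNA-repair defect were exposed to test compounds. Growth inhibition was measured relative to vehicle-treated controls.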

[4] = NCI Yeast Anticancer Drug Screen. Data for the cln2 rad14 strain (AID 165);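 also: 0% = growth equal to vehicle treated cultures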; conditions: S. cerevisiae cln2 rad14 strain, at 50.0 µM, stronger effect = higher value
Procedure, shortened: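 Readout is yeast growth inhibition versus vehicle-treated controls, using a strain with cln2 and rad14 alterations exposed to compound.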

[5] = NCI Yeast Anticancer Drug Screen. Data for the bub3 strain (AID 167); conditions: S. cerevisiae bub3 mutant strain, at 50.0 µM, stronger effect = higher value
Procedure, shortened: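 Yeast carrying a defined mutation is treated with each compound, and growth is compared with that of vehicle-exposed cells to give inhibition.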

[6] = NCI Yeast Anticancer Drug Screen. Data for the mlh1 rad18 strain (AID 175); conditions: S. cerevisiae mlh1 rad18 strain growth inhibition; at 50.0 µM; stronger effect = higher value
Procedure, shortened: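 Genetically defined yeast (DNA repair-deficient) exposed to compounds; growth inhibition determined relative to vehicle.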

Measured: growth inhibition

CC(C)Sc1nc2ccc(NC(=O)/C=C/C(=O)O)cc2s1
inactive: [1] 18.9% | [2] 8.65% | [3] 4.95% | [4] 14.1% | [5] 13.7% | [6] 12.1%

O=C(NC(Cc1ccccc1)C(=O)NNc1ccccc1Cl)OCc1ccccc1 (stereo not given)
active: [1] 92.4% | [2] 86.3% | [3] 94.7% | [5] 80% | [6] 89.5%
inactive: [4] 55.5%

C(=N\N(CCCCN(/N=C/c1ccccc1)c1ccccc1)c1ccccc1)/c1ccccc1
inactive: [1] 38.5% | [2] 11.2% | [3] 13.8% | [4] 21.8% | [5] -11.8% | [6] 23.9%

CC(C)CCOC(=O)C(C)(O)C(Cl)c1ccccc1 (stereo not given)
inactive: [1] 2.9% | [2] 2.55% | [3] -13.2% | [4] 1.35% | [5] 6.25% | [6] -6.95%

CC(=O)N(C)c1ccc(Nc2cc(S(=O)(=O)O)c(N)c3c2C(=O)c2ccccc2C3=O)cc1
inactive: [1] -20.2% | [2] -14.1% | [3] -27.4% | [4] -13.8% | [5] -37.3% | [6] -4.25%

O=C1c2ccccc2C(=O)N1c1cccc2ccccc12
inactive: [1] 51.4% | [2] 8.2% | [3] 26.6% | [4] -19.4% | [5] 55.7% | [6] 62%

CC1(c2ccccc2)OCCS1 (stereo not given)
inactive: [1] 40.7% | [2] 21.1% | [3] 19.8% | [4] 14.6% | [5] 1.1% | [6] 28.8%

CCOC(=O)C(=O)Nc1cccc(NC(=O)C(=O)OCC)n1
inactive: [1] 2.5% | [2] -21.6% | [3] -19.1% | [4] 4.4% | [5] -13.8% | [6] -6.05%

CCCCOC(=O)c1ccc(NC(=O)CCC(C)Cl)cc1 (stereo not given)
inactive: [1] -15.7% | [2] 13.2% | [3] -2.1% | [4] -22.2% | [5] 16.8% | [6] 6.6%

CN(C(=O)c1ccc(Cl)cc1)C(=S)N1CCN(c2ccccn2)CC1
inactive: [1] -66% | [2] -33.8% | [3] -36.6% | [4] -3.7% | [5] -13.9% | [6] -43.5%

CC1C(c2ccccc2)(N(C)C)CS1(=O)=O (stereo not given)
inactive: [1] -3.15% | [2] -8.5% | [3] -6.4% | [4] -74.7% | [5] 12.7% | [6] -8.6%

CCC(=O)c1c2c(cc3ccccc13)CCCC2
inactive: [1] 11.7% | [2] -10.7% | [3] 7.3% | [4] 3.85% | [5] 38.2% | [6] 34%

Cc1nc2ccc(N)cc2[nH]c1=O
inactive: [1] 16.9% | [2] 7% | [3] 12.8% | [4] 14.5% | [5] 6.5% | [6] 25.3%

CCOC(=O)C[n+]1cccc(Br)c1
inactive: [1] -2.6% | [2] 6.45% | [3] -6.85% | [4] -6.5% | [5] 16.3% | [6] -0.45%

N#Cc1nc(CCCCCN2C(=O)c3ccccc3C2=O)oc1N
inactive: [1] -8.9% | [2] 9.2% | [3] -23.1% | [4] -4.1% | [5] -28.6% | [6] -68.8%

COc1ccc(C23C(=O)c4ccccc4N2O[C@H]2C(=O)N(c4ccccc4)C(=O)[C@H]23)cc1 (stereo not given in full)
inactive: [1] -22.2% | [2] 20.1% | [3] -36.5% | [4] 7.9% | [5] -30.6% | [6] -21.1%

CC[N+](CC)(CC)Cc1cc2ccccc2n1C(=O)OC
inactive: [1] -9.25% | [2] -24.4% | [3] -25.8% | [4] -1.4% | [5] -12.2% | [6] -28.9%

CCOC(=O)c1c(C)[nH]c(=S)c(C#N)c1-c1ccc(Cl)cc1
inactive: [1] 13% | [2] 12.1% | [3] 34.4% | [4] 4.55% | [5] 28.6% | [6] -1.55%

COc1ccc(/C=C2\N=C(N/N=C\C(O)C(O)C(O)C(O)CO)NC2=O)cc1 (stereo not given)
inactive: [1] -7.3% | [2] -0.3% | [3] 9.2% | [4] 5.45% | [5] -3.8% | [6] -49.8%

c1c[nH]c(C2=NCCCCC2)c1
inactive: [1] 1.85% | [2] -6.95% | [3] 2.2% | [4] -3% | [5] -5.2% | [6] -29.1%

Cc1cccc(Cl)c1NC(=O)Nc1ccc(C#N)cc1
inactive: [1] 15.4% | [2] -10.6% | [3] 17.9% | [4] 5.35% | [5] -3.45% | [6] -1%

COc1ccc(OC)c(C2SCC(=O)N2c2nncs2)c1 (stereo not given)
inactive: [1] -19.8% | [2] 6% | [3] 15.2% | [4] -17.6% | [5] -8.7% | [6] 2.2%

CN1OC(CO)CC12C1CC3CC(C1)CC2C3 (stereo not given)
inactive: [1] -41% | [2] -19.1% | [3] -53.5% | [4] -3.4% | [5] -42.7% | [6] -53.8%

CC12CC3(Nc4ccccc4C3(C)O)OC1(C)c1ccccc1N2 (stereo not given)
inactive: [1] 1.1% | [2] 9.35% | [3] 10.3% | [4] 1.25% | [5] -6.1% | [6] 17.5%

Cc1ccccc1C(c1ccccc1)C(CO)CO (stereo not given)
inactive: [1] -1% | [2] 0.15% | [3] 2.9% | [4] -64.3% | [5] -5.4% | [6] -17.4%

C#CC(C)(O)CC(C)C (stereo not given)
inactive: [1] 1.9% | [2] -1.2% | [3] -8.6% | [4] -73.7% | [5] 6.65% | [6] -71.7%

O=c1[nH]c2cc([N+](=O)[O-])ccc2nc1/C(=N/Nc1ccccc1)C(O)c1ccco1 (stereo not given)
inactive: [1] 7.9% | [2] -17.4% | [3] 9.2% | [4] 16.2% | [5] 6.65% | [6] 25.3%

CC(=O)c1c[nH]cc1CO
inactive: [1] -1.7% | [2] 7.8% | [3] 8.85% | [4] 11.3% | [5] 11.6% | [6] -7.75%

O=C(/C=C/c1ccccc1)NC1C=Nc2ccc(Cl)cc2NC1=O (stereo not given)
inactive: [1] 39% | [2] 53.7% | [3] 38.5% | [4] 23% | [5] 28.2% | [6] 26.2%

CCOC(OCC)c1ccccc1OC
inactive: [1] 1.85% | [2] 1.05% | [3] 4.95% | [4] -15.1% | [5] 3.6% | [6] -1.1%

O=[N+]([O-])c1cc(Cl)cc2c1-c1c(Cl)cc(Cl)cc1C2
inactive: [1] 16.8% | [2] 28.3% | [3] 7.65% | [4] 20.8% | [5] -6.25% | [6] 4.05%

NC(=O)OC1CCN(c2cccc(Cl)c2)C1 (stereo not given)
inactive: [1] -8.1% | [2] -22.3% | [3] -16.1% | [4] 23.5% | [5] -18.8% | [6] 1.75%

O=S1(=O)CC(O)C(Br)C1 (stereo not given)
inactive: [1] -6.7% | [2] 24.1% | [3] 10.1% | [4] 4.85% | [5] 2.35% | [6] -10.8%

CS(=O)(=O)OCC1C2CCC(CC2)C1COS(C)(=O)=O (stereo not given)
inactive: [1] 4.5% | [2] 17.3% | [3] 10.2% | [4] -15.8% | [5] -13.2% | [6] -11.5%

CCCCCCCC(=O)OCC1OC(n2cc(F)c(=O)[nH]c2=O)C(NC(=O)OCc2ccccc2)C(O)C1O (stereo not given)
inactive: [1] -15.1% | [2] -13.8% | [3] -66.8% | [4] -7.1% | [5] -12.4% | [6] -17.6%

CCOC(=O)c1c[nH]c2cc3c(cc2c1=O)CCS3
inactive: [1] -27.4% | [2] -57% | [3] -1.45% | [4] 3.95% | [5] 9% | [6] -7.35%

Cc1ccc(C(=O)NC(N)=O)cc1
inactive: [1] 12.4% | [2] -6.25% | [3] -17.8% | [4] -51.4% | [5] -13.1% | [6] -18.6%

O=C1CCC(C(=O)Nc2ccc(Cl)cc2Cl)N1 (stereo not given)
inactive: [1] -0.15% | [2] 3.3% | [3] 7.2% | [4] 42.4% | [5] 3.45% | [6] 8.75%

COc1cc(OC)c2nc(C)c3c(c2c1)SCC3
inactive: [1] -0.5% | [2] -23.1% | [3] 5.25% | [4] 7.4% | [5] 28.6% | [6] 20%

O=c1c(Cl)c(Cl)cnn1CCc1ccncc1
inactive: [1] 2.2% | [2] -4.05% | [3] -19.6% | [4] 11.4% | [5] -7.3% | [6] -2.65%
